# Inconclusive results are not listed. A call without a number means that no potency is given here. A number with no mark means an inactive call. Calls of active or inactive are those of the source. Calls follow the shape of the full dose curve.
# Biological target: Acetylcholinesterase (Homo sapiens) (UniProt P22303)
# Assay: Acetylcholinesterase (AChE) small molecule antagonists: colormetric cell-based qHTS assay (AID 1347395); also: nearly all actives have a fitted effect of over 30% in size
# Details: SH-SY5Y cells AChE activity, colorimetric (Ellman); series mostly up to 115 µM
# Text: National Center for Advancing Translational Sciences [NCATS]
# Division of Preclinical Innovation [DPI]
# U.S. Environmental Protection Agency [EPA]
# National Institutes of Environmental Health Sciences [NIEHS]
# National Toxicology Program [NTP]
# U.S. Food and Drug Administration [FDA]
# Acetylcholinesterase (AChE) is the primary cholinesterase in the body that hydrolyzes a key neurotransmitter, acetylcholine. Inhibition of AChE activity can lead to neurotoxicity. The known inhibitors include organophosphorous pesticides (OP), chemical warfare agents, drugs, and various phytochemicals.
# A homogenous cell-based assay using the Amplite Colormetric acetylcholinesterase assay kit (AAT Bioquest, Sunnyvale, CA) was used to evaluate the chemicals in the Tox21 10K library that inhibit AChE activity. The assay uses 5, 5-dithiobis-(2-nitrobenzoic acid) (DTNB) to quantify the thiocholine produced from the hydrolysis of acetylthiocholine by AChE from the SH-SY5Y cells.
# Tox21 Assay Protocol Summary:
# For the cell-based AChE assay, 2,000 SH-SY5Y cells in 4 uL/well were dispensed into black, clear-bottom 1536-well plates using a Multidrop Combi dispenser (Thermo Scientific, MA). The assay plates were incubated overnight at 37 C to allow cells to attach to the wells, followed by the transfer of 23 nL of compound or DMSO (vehicle control) by a Pintool Station (Wako Automation, CA). The plates were incubated for 30 min at 37 C and 5% CO2, followed by the addition of 4 uL of detection cocktail solution (DTNB, acetylthiocholine) into each well using a Flying Reagent Dispenser (Beckman Coulter, CA) and then 90 min incubation at 37 C.
# Potency is read from the fitted curve at half-maximal effect.
# Chain of Acetylcholinesterase (Homo sapiens) (P22303 whole entry, looked up): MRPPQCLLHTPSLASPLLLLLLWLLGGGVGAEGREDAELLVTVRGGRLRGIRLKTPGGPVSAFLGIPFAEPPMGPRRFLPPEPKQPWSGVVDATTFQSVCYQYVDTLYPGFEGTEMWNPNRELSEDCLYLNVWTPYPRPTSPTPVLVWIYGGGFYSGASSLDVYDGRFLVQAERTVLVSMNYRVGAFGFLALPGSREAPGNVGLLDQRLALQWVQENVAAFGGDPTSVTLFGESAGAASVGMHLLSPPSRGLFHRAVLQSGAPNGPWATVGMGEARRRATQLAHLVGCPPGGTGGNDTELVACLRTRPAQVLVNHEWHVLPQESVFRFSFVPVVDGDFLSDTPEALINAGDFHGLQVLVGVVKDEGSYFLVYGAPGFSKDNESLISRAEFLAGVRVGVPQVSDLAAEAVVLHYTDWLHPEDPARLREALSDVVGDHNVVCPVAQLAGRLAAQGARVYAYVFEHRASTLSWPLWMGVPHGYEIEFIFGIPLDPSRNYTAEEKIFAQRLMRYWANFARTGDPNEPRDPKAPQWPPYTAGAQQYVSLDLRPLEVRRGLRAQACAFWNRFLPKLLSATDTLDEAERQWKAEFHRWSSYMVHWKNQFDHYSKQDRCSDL
Structure (SMILES),Potency,"activity, negative = inhibition"
Cc1ccc2sc3cccc(C)c3c2c1,inactive,–
CCc1cccc(CC)c1NC(=O)CN(CC(=O)O)CC(=O)O,inactive,–
COc1cnc(NS(=O)(=O)c2ccc(N)cc2)nc1,inactive,–
O=C(/C=C/c1ccc(O)c(O)c1)O[C@@H]1C[C@@](OC(=O)/C=C/c2ccc(O)c(O)c2)(C(=O)O)C[C@@H](O)[C@@H]1O,inactive,–
C=CCCCCCCCCCCC,–,-0.0098% [at 10.5 µM]
C=CCn1c(=O)n(CC=C)c(=O)n(CC=C)c1=O,inactive,–
CCCCN,inactive,–
CCC(C)NC(N)=O (stereo not given),inactive,–
CC1=C(/C=C/C(C)=C/C=C/C(C)=C/C=O)C(C)(C)CCC1,inactive,–
CC(=O)C(C)=O,inactive,–
O=C(Nc1ccc(S(=O)(=O)N2CCOCC2)cc1)c1cc(Cl)ccc1NS(=O)(=O)c1ccc(Cl)s1,inactive,–
C=CC(C)C#N (stereo not given),inactive,–
COc1ccc(CCC(=O)c2c(O)cc(O[C@@H]3O[C@H](CO)[C@@H](O)[C@H](O)[C@H]3O[C@@H]3O[C@@H](C)[C@H](O)[C@@H](O)[C@H]3O)cc2O)cc1O,inactive,–
CCCCCCCCCCCCCCCC[N+](C)(C)CCN(Cc1ccc(OC)cc1)c1ncccn1,inactive,–
CC[C@H]1CC[C@H](NCc2cc3c(cc2OC)[C@H]2C[C@H]2C(=O)N3C)[C@H](c2ccccc2)N1,31.7 µM (active),–
N#CCc1cccc(C(F)(F)F)c1,inactive,–
CCC(C)(C)C1CCC(=O)CC1,inactive,–
CCCCCCCCCCCCN(CCCCCCCCCCCC)CCCCCCCCCCCC,inactive,–
CC(C)(C)NCC(O)COc1cccc2c1C[C@H](O)[C@H](O)C2 (stereo not given in full),inactive,–
Cc1ccc(NC(N)=O)cc1,inactive,–

Structure (SMILES),Potency,"activity, negative = inhibition"
CC1=C(/C=C/C(C)=C\C=C\C(C)=C\C(=O)O)C(C)(C)CCC1,inactive,–
Cc1ccc(O)c([N+](=O)[O-])c1,inactive,–
COc1cc(-c2ccc(N=C=O)c(OC)c2)ccc1N=C=O,inactive,–
C=CC(=O)O,inactive,–
Cc1[nH]cnc1-c1ccc(Cl)cc1,inactive,–
O=P(O)(O)Oc1ccccc1,inactive,–
c1ccc(-c2nn[nH]n2)cc1,inactive,–
CCCc1ccc(N)cc1,inactive,–
O=C(O)c1cccnc1Nc1cccc(C(F)(F)F)c1,inactive,–
C=CCOCC(O)CO (stereo not given),inactive,–
CC/C(=C(/c1ccc(O)cc1)c1ccc(OCCN(C)C)cc1)c1ccccc1,41.7 µM (active),–
COc1ncnc(NS(=O)(=O)c2ccc(N)cc2)c1OC,inactive,–
CN1C[C@H]2c3ccccc3Oc3ccc(Cl)cc3[C@@H]2C1,inactive,–
CCC(CC)C(C)CCOC(C)=O (stereo not given),inactive,–
O=C1C=CC(=O)N1c1cccc(N2C(=O)C=CC2=O)c1,inactive,–
Oc1cc2c(cc1O)[C@H]1c3ccc(O)c(O)c3OC[C@@]1(O)C2,inactive,–
CCC(C)CCCC(C)(C)O (stereo not given),inactive,–
CCCCCCCC/C=C\CCCCCCCCO,inactive,–
CC(=O)CC(C)C,inactive,–
CCN(CC)C(=O)/C(C#N)=C/c1cc(O)c(O)c([N+](=O)[O-])c1,inactive,–

# Reference: PubChem BioAssay (Tox21)
